Screening data (PubChem BioAssay)
The list is not random: actives were taken first. Their share in the collection is about 3.7%.
BRCA1 expr act: BRCA1 expression activation; AID 624202; Potency, µM (top dose mostly 46.1 µM), hits mostly activators; hit rate 1.1% among 380,000; MCF7-BRCA1-FFLuc reporter, luminescence, 48 h; response scale: scaled: vehicle 0%, 10 µM genistein 100%; further: nearly all actives have a fitted effect of over 80% in size
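48 h compound treatment of MCF7-BRCA1-FFLuc cells (phenol-red free MEM, 37 °C), then 15 min with luciferase substrate and luminescence imaging.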
RGS4 inhibitor: inhibitors of human regulator of G protein signaling 4. Potency, µM (titrated, usually from 114 µM), most hits filed as inhibitors. P49798. Transcreener GDP fluorescence polarization, RGS4-accelerated GTP hydrolysis. AID 504845. hit rate 0.039% among 390,000; further: nearly all actives have a fitted effect of over 75% in size
Target sequence (P49798 whole entry, looked up): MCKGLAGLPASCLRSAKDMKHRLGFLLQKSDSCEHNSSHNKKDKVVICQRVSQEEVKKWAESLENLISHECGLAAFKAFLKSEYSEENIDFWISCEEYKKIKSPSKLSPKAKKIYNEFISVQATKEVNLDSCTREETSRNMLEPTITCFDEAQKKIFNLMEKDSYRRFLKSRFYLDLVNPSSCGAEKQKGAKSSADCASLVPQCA
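MLSMR compounds (23 nl, pin-transferred) preincubated 10 min at room temperature with a 500nM (2x) first reagent, then RGS4 at 900nM (2x) plus Transcreener GDP mix added; fluorescence polarization (620/688 nm) read before and after 90 min at 30 °C.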
PTHR1 ag: agonists of human PTHR1 parathyroid hormone receptor; Q03431; HEK293 GP2 PTHR1 cells, GloSensor cAMP luminescence, 1 h; Potency, µM (series often up to 115 µM), most hits filed as activators; hit rate 0.075% among 410,000; AID 743266; further: nearly all actives have a fitted effect of over 55% in size
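HEK-293-derived GP2 cells expressing PTHR1 and a GloSensor cAMP reporter, 3,000/well, plated overnight, given luciferin plus IBMX (each 0.5 mM as added) for 1 h at 37 °C, then compound for 1 h at 37 °C. Luminescence was read after 15 min at room temperature.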
DRD3 antagonist: D3 dopamine receptor (human) antagonism. max response, negative = inhibition, %. P35462. D3R cells, DiscoveRx beta-arrestin luminescence, antagonist mode; hits give low values. hit rate 2.5% among 360,000; in the data active means max response below about -50%; inconclusive means no clear call, values can overlap the other calls
Target sequence (P35462 whole entry, looked up): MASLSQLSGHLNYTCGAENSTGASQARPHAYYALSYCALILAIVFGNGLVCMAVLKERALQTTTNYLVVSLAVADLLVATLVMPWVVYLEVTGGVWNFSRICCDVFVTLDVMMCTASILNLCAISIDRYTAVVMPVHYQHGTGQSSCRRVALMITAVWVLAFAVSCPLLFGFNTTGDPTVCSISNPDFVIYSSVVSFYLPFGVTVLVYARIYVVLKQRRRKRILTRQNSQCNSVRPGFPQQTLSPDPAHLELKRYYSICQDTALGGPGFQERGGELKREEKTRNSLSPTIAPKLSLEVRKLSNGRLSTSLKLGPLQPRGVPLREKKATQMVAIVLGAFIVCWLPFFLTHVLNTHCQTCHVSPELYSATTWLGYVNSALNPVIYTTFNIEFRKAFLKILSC
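Cells expressing the human receptor were seeded at 1500 cells/well, incubated overnight at 37 degrees C in 5% CO2, then exposed to library compounds with dopamine controls for 90 minutes at 37 degrees C before luminescent detection.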
D3 ag: agonists of human D3 dopamine receptor; P35462; D3R DiscoveRx beta-arrestin cells, luminescence, 90 min; max activation, %; hit rate 0.58% among 410,000; AID 652048; in the data active means max activation above about 30%
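Agonist-mode cell screen: cells plated at 1500/well and incubated overnight at 37 °C, then exposed to library compounds for 90 min at 37 °C. Detection reagent was added for 30–60 min at room temperature, and luminescence was read.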
B2AR arrestin: recruits beta-arrestin to the human beta2-adrenergic receptor; P07550; beta-arrestin recruitment to beta2AR, cell-based reporter; Potency, µM (doses to about 46.1 µM), actives largely listed as activators; hit rate 0.02% among 330,000; AID 492947; further: nearly all actives have a fitted effect of over 65% in size
A number is an active result; – = inactive; ? = inconclusive; · = no result shown; ! = not active in a repeat; [ ] = dose if it differs, or a comment. Unless noted, the call rests on the fitted dose curve; in most records, active means well fitted curve in the direction sought with a large enough effect; inconclusive means small, poorly fitted or top-dose-only effect, or another doubt; inactive means no such curve, though single readings can be large; an effect the other way counts as inactive or inconclusive.

SMILES	BRCA1 expr act	RGS4 inhibitor	PTHR1 ag	DRD3 antagonist	D3 ag	B2AR arrestin
COc1cc(NC(=O)N2CCN(c3cc(-c4noc(C)n4)ccc3C)CC2)cc(OC)c1OC	–	–	–	·	–	·
Cc1ccc(NC(=S)N2CCCCCC2)cc1	12.6µM	–	–	–	–	–
Cc1cccc(NC(=S)N/C(=N/S(=O)(=O)c2ccccc2)c2ccccc2)c1	–	–	–	-61!	–	–
CC(C)C[C@@H]1NC(=O)[C@H](C(C)C)NC(=O)c2cc([N+](=O)[O-])cc(I)c2OCC[C@@H](C(N)=O)NC1=O	–	–	?	-52.8	–	–
O=C(COC(=O)c1ccccc1F)Nc1cccnc1Cl	–	–	–	–	39.3	–
CCNc1ccc(S(=O)(=O)N2CCOCC2)cc1NCC(=O)Nc1cccc(Br)c1	–	·	–	–	–	·
COCCn1c(SCC(=O)Nc2cc(Cl)ccc2OC)nc2c([nH]c3ccccc32)c1=O	–	–	–	·	–	·
CCCn1c(SCC(=O)NCCCN2CCCC2=O)nc2ccccc2c1=O	–	–	–	–	–	–
CCN1CCN(Cc2cccc(Oc3ccc(Cl)cc3)c2)CC1	–	–	–	-63	–	–
CS(=O)(=O)c1ccc(C(=O)OCC(=O)Nc2cccnc2Cl)cc1[N+](=O)[O-]	–	–	–	-67.5	–	–
CCOc1ccccc1OCCCCN1CCCC1	–	–	–	-63	–	–
O=C(CN1C(=O)c2cccc3cccc(c23)C1=O)N1CCN(Cc2ccc3c(c2)OCO3)CC1	–	–	–	–	–	–
Cc1oc(-c2cccc(Cl)c2)nc1CN1CCC(C(=O)N2CCN(c3ccccn3)CC2)CC1	–	–	–	-51	–	·
Cc1ccc(/C(N)=N/OC(=O)CSc2ccccc2)cc1	7.9µM	–	–	–	–	–
S=C1NC[C@H](Cc2ccccc2)N1CC1CCN(CCCC2CCCC2)CC1	–	–	–	-81.3	–	·
O=C(Nc1ccccc1Oc1ccccc1)c1cc([N+](=O)[O-])ccc1Cl	–	–	–	–	–	–
O=C(Nc1nc2c(s1)CCCC2)c1cc(-c2ccccc2)nc2ccccc12	–	–	–	-81	–	–
CN(CCCn1ccc(N)nc1=O)Cc1ccco1	–	·	–	–	–	·
O=S(=O)(NCCCN1CCN(c2ccccc2F)CC1)c1cccc2cccnc12	–	–	–	-96	–	–
Cc1ccc(CSc2nnc3c(n2)OC2(Nc4ccccc4-3)C(=O)Nc3ccc(F)cc32)cc1 (stereo not given)	–	–	–	?	–	–
COc1cc(C2c3cc(O)c(OC)cc3CC(C(=O)O)C2CO)ccc1O (stereo not given)	–	–	–	–	71	·
COc1ccc(OC)c(-c2cc(C(=O)Nc3c(C)nn(Cc4ccc(Cl)cc4)c3C)no2)c1	–	–	–	–	41.0	–
O=C(O)c1ccccc1Nc1ccc([N+](=O)[O-])cc1	13µM	–	–	–	–	–
O=[N+]([O-])c1ccc(N2CCN(C(=S)NCc3ccc(Cl)cc3)CC2)cc1	–	–	–	-53	–	–
COCCNC(=O)C12CC3CC(C1)CC(c1ccccc1)(C3)C2	–	–	–	–	–	–
SMILES	BRCA1 expr act	RGS4 inhibitor	PTHR1 ag	DRD3 antagonist	D3 ag	B2AR arrestin
COC(=O)CN(c1ccc(F)cc1)S(=O)(=O)c1ccccc1	–	–	–	–	–	–
COc1cccc(C(=O)NC2=NCCS2)c1OC	13µM	–	–	–	–	–
CCc1cccc(NC(=O)COC(=O)c2ccccc2OCc2ccccc2Br)c1	–	·	·	·	·	·
Cc1cccc(-n2c3nc(=O)n(C)c(=O)c-3cc3ccc(Cl)cc32)c1C	–	–	–	·	–	·
CCN1CCCC1CNC(=O)c1cc2c(-c3ccc(Cl)cc3)nn(C)c2s1 (stereo not given)	–	–	–	?	–	–
NC(=O)C1(N2CCCCC2)CCN(c2nc(-c3ccc(Br)cc3)cs2)CC1	–	–	?	–	–	–
COCCCNC(=O)c1ccc(N2CCOCC2)c(NS(=O)(=O)c2ccc(OC)cc2)c1	–	–	–	-73	–	–
CCOc1ccccc1CN1CCN(Cc2[nH]c3ccccc3c2C)CC1CCO (stereo not given)	–	–	–	-53	–	–
CCC1=NN(C(=O)C(=O)Nc2ccc(Br)cc2)C(O)(C(F)(F)F)C1 (stereo not given)	–	–	–	–	–	–
O=C(NC1=NCCS1)c1ccc(C(F)(F)F)cc1	4µM	–	–	?	–	–
CCc1ccc(NC(=O)c2c(C(=O)Nc3ccccc3)sc3nc(C)cc(=O)n23)cc1	–	–	–	–	–	–
Clc1cccc(OCCOCCN2CCNCC2)c1Cl	–	–	–	?	–	·
CC(=O)OCC(NC(=O)C(C)NC(=O)OC(C)(C)C)C1OC(n2cc(F)c(=O)[nH]c2=O)C(OC(C)=O)C1OC(C)=O (stereo not given)	·	–	·	·	·	·
CC1CC(C)CN(C(=O)c2ccc3ccccc3c2)C1 (stereo not given)	–	–	–	–	–	–
Clc1ccccc1CSC1=NCCCN1	–	–	–	–	–	–
COc1ccc(C(c2nnnn2-c2ccc(OC)cc2)N2CCN(C/C=C/c3ccccc3)CC2)cc1 (stereo not given)	–	·	–	-89	–	·
Cc1nn(Cc2ccccc2)c(C)c1NC(=O)c1cc(-c2ccco2)on1	–	–	–	–	–	–
CC1CCC/C(=C(\C#N)c2nc(-c3cc4ccccc4oc3=O)cs2)C1 (stereo not given)	3.16µM	–	–	–	–	–
CC(C)Oc1ccc(CN2CCC2(C)C(=O)NCc2cccc3ccccc23)cc1 (stereo not given)	–	·	–	–	–	·
O=C(c1ccc(Cl)cc1)N1CCn2c1nc1ccccc12	–	–	–	–	–	–
COc1cc2ccccc2cc1C(=O)Nc1nccs1	–	–	–	–	–	–
O=C(CSc1nc2ccccc2nc1Cc1ccccc1)NCc1ccccc1Cl	·	–	–	·	–	·
COc1cc(N2C(=O)C=CC2=O)ccc1N1C(=O)C=CC1=O	–	?	–	-67.9	–	·
CC(C)CNC(=O)C1(C)CCCN1C(=O)c1ccncc1 (stereo not given)	–	·	–	–	88.6	·
CC1CCN(CCc2nc3cc(NS(=O)(=O)c4ccc(F)cc4)ccc3n2C)CC1	–	–	–	-69.5	–	–
CCN(CC)CCCNC(=O)CCc1c(C)nc2c(c1C)c(=O)n(C)c(=O)n2C	–	–	–	·	–	·
CCOC(=O)C1=CN(Cc2cccc(F)c2)S(=O)(=O)N(C)C1c1cccc(OC)c1 (stereo not given)	–	–	–	–	37	–
